From PubChem BioAssay AID1259422 (The Scripps Research Institute Molecular Screening Center, 2018)
Several values for one entry are separate records, joined by “and”; a condition that tells them apart may be missing. Identical values can stand only once. Hit rate of the full screen: of about 640,000 compounds, about 9,300 (1.5%) were called active. The sample as a whole holds a higher share of actives than the screen did. Values without a mark were called inactive. Rule as the data show it: active = inhibition above about 32%; inactive = the rest.

Experiment: TEAD-YAP interaction inhibition, primary screen, TEAD-YAP interaction inhibitor project, luminescence, HEK-TIYL cells (AID 1259422);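 also: 0% = median of test compound wells and 100% = reference inhibitor wells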
Conditions: TEAD-Gal4/YAP UAS-luciferase luminescence, at 9.12 µM, hits give high values

SMILES	inhibition
CC[C@]1(O)CC2CN(CCc3c([nH]c4ccccc34)[C@@](C(=O)OC)(c3cc4c(cc3OC)N(C=O)[C@H]3[C@@](O)(C(=O)OC)[C@H](OC(C)=O)[C@]5(CC)C=CCN6CC[C@]43[C@@H]65)C2)C1 (stereo not given in full)	50.8% (active) and 57.9% (active) and 55.9% (active)
CCOc1ccc(-n2c(SCc3cc(C(C)=O)ccc3OC)nc3c(sc(=S)n3-c3ccccc3)c2=O)cc1	-3.25%
Cc1ccc(CC(=O)Nc2ccc(Cl)c([N+](=O)[O-])c2)cc1	-2.28%
O=C(/C=C/c1ccccn1)c1ccc2c(c1)OCO2	-21.2%
COc1cc(C(=O)NC(=S)Nc2ccccc2O)cc(OC)c1OC	12%
COc1ccc(-c2nc3ncnc(NCCN4CCOCC4)c3[nH]2)cc1	-0.6%
O=C(O)c1cc(N2C(=O)/C(=C/c3ccc(O)cc3)SC2=S)ccc1O	1.88%
CCC(=O)Nc1ccc(-c2nc3ccccc3o2)cc1	3.84%
CCOC(=O)c1c(NC(=S)NC(=O)c2ccccc2)sc2c1CC(C)(CC)OC2 (stereo not given)	8.08%
C=CCOc1ccc(/C=C2\SC(=S)N(CCC(=O)O)C2=O)cc1	50.1% (active)
CC(C)Cn1c(-c2ccccc2)c[nH]c1=S	4.66%
CCOc1ccc(-n2c(-c3ccc4c(c3)OCCO4)c[n+]3c2CCCCC3)cc1	85.2% (active)
COc1ccc(NC(=O)/C=C\c2cccc3ccccc23)c(OC)c1	2.51%
c1ccc(-n2ncc3c(N4CCCC4)ncnc32)cc1	37.8% (active)
Oc1ccccc1-c1nc2cnccn2c1NCc1ccccc1	-6.9%
Brc1ccc(C2=CC(c3cccc(Br)c3)n3ncnc3N2)cc1 (stereo not given)	3.83%
COc1ccc(Cl)cc1NC(=O)C(=O)Nc1ccc2nc3n(c(=O)c2c1)CCCCC3	0.92%
COc1cc(C(=O)Nc2ccc(Nc3nc(C)cc(N4CCCC4)n3)cc2)cc(OC)c1OC	35.6% (active)
CCCCN(C)Cc1c(O)c(Cl)cc2c(C)cc(=O)oc12	6.72%
Cc1ccc(C2SCC(=O)N2c2ccc(C)cc2)cc1 (stereo not given)	35.1% (active)
Cc1nnc(SCC(=O)c2ccc3c(c2)OCCO3)o1	-48.4%
O=C(Nc1cccc(Br)c1)c1ccccc1[N+](=O)[O-]	-3.71%
CCOC(=O)C1CCN(Cn2[nH]c3nc4ccccc4n3c2=S)CC1	-6.77%
FC(F)(F)c1cccc(Nc2ccc(Br)cn2)c1	9.99%
Cc1ccc(-c2c(NCCCc3ccccc3)c(=O)c2=O)cc1	-2.15%
